# Results from the supplement of paper PMC4022240.
# ± gives the standard deviation.
# T1: HaloTag-ATRX ADD domain (163-292)
# T1 chain: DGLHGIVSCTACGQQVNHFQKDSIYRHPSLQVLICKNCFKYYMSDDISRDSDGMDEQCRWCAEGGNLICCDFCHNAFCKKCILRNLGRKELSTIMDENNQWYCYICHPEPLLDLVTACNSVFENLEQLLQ
# Columns and labels:
# Experiment in all cases: peptide microarray binding signal (635 nm), min-max normalized on array (fraction of array maximum); higher = stronger binding
# [1] = target: T1, HaloTag-ATRX ADD domain (163-292)
# Protocol: (§1)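 Histone 13-mer peptides were synthesized as cellulose conjugates with a C-terminal 20-atom PEG linker and printed in triplicate on nitrocellulose. The sequence given is the unmodified backbone; PTMs (Kme1/2/3, Kac, Sph/Tph, Rme/Rme2a/Rme2s, Rcit) are listed in the label and the 'peptide modifications' condition. Slides were probed at 4 °C for 1 h with biotin-labelled (HQ)5-HaloTag reader fusions (ATRX-ADD, ING2-PHD) then streptavidin-Alexa647, or with rabbit histone antibodies then anti-rabbit Alexa647. The mean 635 nm signal of the triplicate spots was scaled 0-1 between the lowest and highest values on each array.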
# [2] = target: HaloTag-ING2 PHD (mouse Ing2 200-280)
# Protocol: as §1
# [3] = target: anti-H3K4me3 antibody ab8580
# Protocol: as §1
# [4] = target: anti-H3K9me3 antibody ab8898
# Protocol: as §1
# [5] = peptide region: H2B 1-13, peptide modifications: H2BS6ph, binder concentration: 1:2,000 dilution
# [6] = peptide region: H2B 1-13, peptide modifications: H2BS6ph, binder concentration: 1:10,000 dilution
# [7] = peptide region: H2B 7-19, peptide modifications: H2BK11ac H2BK12ac H2BK15ac, binder concentration: 1:2,000 dilution
# [8] = peptide region: H2B 7-19, peptide modifications: H2BK11ac H2BK12ac H2BK15ac, binder concentration: 1:10,000 dilution
# [9] = peptide region: H2B 7-19, peptide modifications: H2BK11ac H2BK12ac H2BK15ac H2BK16ac, binder concentration: 1:2,000 dilution
# [10] = peptide region: H2B 7-19, peptide modifications: H2BK11ac H2BK12ac H2BK15ac H2BK16ac, binder concentration: 1:10,000 dilution
# [11] = peptide region: H2A 11-23, peptide modifications: H2AK13ac H2AK15ac, binder concentration: 1:2,000 dilution
# [12] = peptide region: H2A 11-23, peptide modifications: H2AK13ac H2AK15ac, binder concentration: 1:10,000 dilution
# [13] = peptide region: H2A 11-23, peptide modifications: H2AT16ph, binder concentration: 1:2,000 dilution
# [14] = peptide region: H2A 11-23, peptide modifications: H2AT16ph, binder concentration: 1:10,000 dilution
binder,measurement,setting,value
PEPAKSAPAPKKG [H2B 1-13 P E P A K Sph A P A P K K G],peptide microarray binding signal,"[1]; peptide region: H2B 1-13, peptide modifications: H2BS6ph, binder concentration: 50 nM",0.00342 ± 3.7e-05
same,peptide microarray binding signal,"[1]; peptide region: H2B 1-13, peptide modifications: H2BS6ph, binder concentration: 500 nM",0.00543 ± 0.00012
same,peptide microarray binding signal,"[2]; peptide region: H2B 1-13, peptide modifications: H2BS6ph, binder concentration: 10 nM",0.00346 ± 0.00017
same,peptide microarray binding signal,"[2]; peptide region: H2B 1-13, peptide modifications: H2BS6ph, binder concentration: 100 nM",0.00425 ± 0.00022
same,peptide microarray binding signal,[3]; [5],0.00245 ± 6.6e-05
same,peptide microarray binding signal,[3]; [6],0.000799 ± 8.3e-06
same,peptide microarray binding signal,[4]; [5],0.00068 ± 1e-05
same,peptide microarray binding signal,[4]; [6],0.000923 ± 9.6e-06
APAPKKGSKKAVT [H2B 7-19 A P A P Kac Kac G S Kac K A V T],peptide microarray binding signal,"[1]; peptide region: H2B 7-19, peptide modifications: H2BK11ac H2BK12ac H2BK15ac, binder concentration: 50 nM",0.00809 ± 0.00032
same,peptide microarray binding signal,"[1]; peptide region: H2B 7-19, peptide modifications: H2BK11ac H2BK12ac H2BK15ac, binder concentration: 500 nM",0.0163 ± 0.00026
same,peptide microarray binding signal,"[2]; peptide region: H2B 7-19, peptide modifications: H2BK11ac H2BK12ac H2BK15ac, binder concentration: 10 nM",0.0198 ± 0.0062
same,peptide microarray binding signal,"[2]; peptide region: H2B 7-19, peptide modifications: H2BK11ac H2BK12ac H2BK15ac, binder concentration: 100 nM",0.0125 ± 0.0012
same,peptide microarray binding signal,[3]; [7],0.0168 ± 0.0011
same,peptide microarray binding signal,[3]; [8],0.00325 ± 0.00019
same,peptide microarray binding signal,[4]; [7],0.00323 ± 0.00057
same,peptide microarray binding signal,[4]; [8],0.00248 ± 0.00015
APAPKKGSKKAVT [H2B 7-19 A P A P Kac Kac G S Kac Kac A V T],peptide microarray binding signal,"[1]; peptide region: H2B 7-19, peptide modifications: H2BK11ac H2BK12ac H2BK15ac H2BK16ac, binder concentration: 50 nM",0.0047 ± 0.00016
same,peptide microarray binding signal,"[1]; peptide region: H2B 7-19, peptide modifications: H2BK11ac H2BK12ac H2BK15ac H2BK16ac, binder concentration: 500 nM",0.00329 ± 0.00049
same,peptide microarray binding signal,"[2]; peptide region: H2B 7-19, peptide modifications: H2BK11ac H2BK12ac H2BK15ac H2BK16ac, binder concentration: 10 nM",0.00555 ± 0.00016
same,peptide microarray binding signal,"[2]; peptide region: H2B 7-19, peptide modifications: H2BK11ac H2BK12ac H2BK15ac H2BK16ac, binder concentration: 100 nM",0.00524 ± 0.00027
same,peptide microarray binding signal,[3]; [9],0.000264 ± 1e-05
same,peptide microarray binding signal,[3]; [10],0.000742 ± 1.3e-05
same,peptide microarray binding signal,[4]; [9],0.000982 ± 5.2e-05
same,peptide microarray binding signal,[4]; [10],0.00167 ± 2.8e-05
RAKAKTRSSRAGL [H2A 11-23 R A Kac A Kac T R S S R A G L],peptide microarray binding signal,"[1]; peptide region: H2A 11-23, peptide modifications: H2AK13ac H2AK15ac, binder concentration: 50 nM",0.00307 ± 8.1e-05
same,peptide microarray binding signal,"[1]; peptide region: H2A 11-23, peptide modifications: H2AK13ac H2AK15ac, binder concentration: 500 nM",0.00481 ± 0.00022
same,peptide microarray binding signal,"[2]; peptide region: H2A 11-23, peptide modifications: H2AK13ac H2AK15ac, binder concentration: 10 nM",0.0034 ± 8e-05
same,peptide microarray binding signal,"[2]; peptide region: H2A 11-23, peptide modifications: H2AK13ac H2AK15ac, binder concentration: 100 nM",0.00227 ± 5.8e-05
same,peptide microarray binding signal,[3]; [11],0.000359 ± 1.5e-05
same,peptide microarray binding signal,[3]; [12],0.000628 ± 6.7e-06
same,peptide microarray binding signal,[4]; [11],0.000529 ± 5.7e-05
same,peptide microarray binding signal,[4]; [12],0.000577 ± 1.6e-05
RAKAKTRSSRAGL [H2A 11-23 R A K A K Tph R S S R A G L],peptide microarray binding signal,"[1]; peptide region: H2A 11-23, peptide modifications: H2AT16ph, binder concentration: 50 nM",0.0047 ± 9.3e-05
same,peptide microarray binding signal,"[1]; peptide region: H2A 11-23, peptide modifications: H2AT16ph, binder concentration: 500 nM",0.00824 ± 0.00034
same,peptide microarray binding signal,"[2]; peptide region: H2A 11-23, peptide modifications: H2AT16ph, binder concentration: 10 nM",0.00364
same,peptide microarray binding signal,"[2]; peptide region: H2A 11-23, peptide modifications: H2AT16ph, binder concentration: 100 nM",0.00794 ± 0.00055
same,peptide microarray binding signal,[3]; [13],0.000472 ± 1.2e-05
same,peptide microarray binding signal,[3]; [14],0.000913
same,peptide microarray binding signal,[4]; [13],0.000347 ± 7e-06
same,peptide microarray binding signal,[4]; [14],0.000807 ± 1.5e-05
